Several values for one entry are separate records, joined by “and”; a condition that tells them apart may be missing. Equal values may be shown once. The campaign covered roughly 410,000 compounds. About 18,000 (4.4%) were called active. Inconclusive results (about 7%) are left out. No stated cut-off is given here; in the data, active means activity change below about -60%; inconclusive means no clear call, values can overlap the other calls; inactive means above about -39%. The full list was thinned out, with actives kept by preference. Some compounds were tested as several samples or in several runs, with calls that do not always agree.
Assay: qHTS Assay for inhibitors of the human cytomegalovirus (HCMV)
Details: HFF cells, HCMV-luciferase reporter, 72 h; at 57.5 µM; stronger effect = lower value
Procedure, shortened: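 Steps: HFFs plated, 16 h 37C; compounds added; HCMV-luciferase added to MOI 1 PFU/cell; 72 h 37C; OneGlo reagent, 5 min room temperature; luminescence read, normalized to controls.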
On the % scale 0 is the no-effect control and ±100 the full control effect.

Structure (SMILES) | activity change, negative = inhibition
COc1ccc(OCc2n[nH]c(=S)n2N)cc1 | 39.1% (inactive)
CCCc1c(C(=O)Nc2ccc(F)cc2)cnn1-c1ccccc1 | 64.5% (inactive)
O=C(O)/C(=C/c1cccnc1)NC(=O)c1ccccc1 | 6.75% (inactive)
COc1ccc(S(=O)(=O)N2C[C@H]3CON(C)[C@H]3C[C@H]2c2cccc(Br)c2)cc1 | -8.56% (inactive)
CCN(CC)P(=O)(/C(Cl)=C\Nc1c(C)n(C)n(-c2ccccc2)c1=O)N(CC)CC | 54% (inactive)
CC(=O)Nc1cc(-c2cccc(CO)c2)cn2c(-c3cccc(C(F)(F)F)c3)cnc12 | 71.5% (inactive)
COc1cc(NC(=O)c2cc(C3CC3)nc3c2c(C)nn3-c2ccccc2)cc(OC)c1 | -30% (inactive)
CC(C)(C)c1ccc(OCC(=O)N2CCC(c3nc4ccccc4s3)CC2)cc1 | 4.7% (inactive)
Brc1cccc(-c2nnn3c2nc(NC2CCCCC2)c2ccccc23)c1 | 34.7% (inactive)
Cc1cccc(N2CCN(C(=O)c3cc4c(=O)oc5ccccc5c4s3)CC2C)c1 (centres undefined) | 1.15% (inactive)
COc1ccc2c(c1)[C@]13CCCCC1C(C2)N(C)CC3 (some centres undefined) | -2.65% (inactive)
CC(=O)Nc1ccc(NC(=O)C2CCCN(S(=O)(=O)c3ccc4c(c3)CCCC(=O)N4)C2)cc1 (centres undefined) | 20.2% (inactive)
COc1ccc(CCNC(=O)c2nnc(CS(=O)(=O)c3ccccc3)o2)cc1OC | -33.4% (inactive)
O=C(Nc1ccc(Br)cn1)C1CCN(S(=O)(=O)c2cccs2)CC1 | -89.3% (active)
CN(C(=O)CSc1nc2ccc(NC(=O)COc3ccccc3)cc2s1)c1ccccc1 | -30% (inactive)
COCCCNC(=S)NNC(=O)C(O)(c1ccccc1)c1ccccc1 | -17.8% (inactive)
CCC(=O)c1ccc(OCC(O)CN2CCN(c3cccc(C(F)(F)F)c3)CC2)cc1 (centres undefined) | -2.36% (inactive)
COc1cccc(CNS(=O)(=O)c2ccc3c(c2)CC(C)N3C(=O)C2CCC2)c1 (centres undefined) | -33.4% (inactive) and -60.7% (active)
COc1ccc(Cn2c(C(=O)O)c(CNCCc3cccs3)c3ccc(OC)cc32)cc1 | -4.9% (inactive)
COc1ccc(CCNC(=O)CCc2c(C)nc3c(c(C)nn3-c3ccc(C)c(C)c3)c2C)c(OC)c1OC | 22.2% (inactive)
Cc1cccc(C(CC(=O)NCC2(c3ccccc3)CCCC2)c2ccccc2)c1O (centres undefined) | -38.6% (inactive)
Cc1ccc(-n2c(=O)c3cccnc3n2CC(=O)NCc2ccc(F)cc2)cc1C | -0.36% (inactive)
O=C(Nc1ccc2nc(SCC(=O)N3CCCc4ccccc43)sc2c1)c1ccc(Cl)cc1 | 95.5% (inactive)

Structure (SMILES) | activity change, negative = inhibition
Cn1c(=O)c2c(nc(NCCc3ccccc3)n2Cc2ccccc2)n(C)c1=O | -84.2% (active)
Cc1n[nH]c(C)c1S(=O)(=O)N1CCCC(C(=O)NCC2COc3ccccc3O2)C1 (centres undefined) | -37.1% (inactive)
CCn1nnc(NC(=O)c2cc(Cl)c(OC)c(Cl)c2)n1 | 16.3% (inactive)
Cc1ccc(CNC(=O)CCNS(=O)(=O)c2ccc3c(c2)oc(=O)n3C)cc1 | -1.91% (inactive)
CCCCNC(=O)CN1C(=O)NC(Cc2ccccc2)(Cc2ccccc2)C1=O | -14.4% (inactive)
CCOC(=O)Cn1c(=O)n(C2CCCCC2)c2nc(-c3cccc(OC)c3)nc(C(N)=O)c21 | 18.1% (inactive)
CCCNC(=O)C(CC)n1nc(CC)n2c(cc3oc(C)cc32)c1=O (centres undefined) | -16.8% (inactive)
N#Cc1cccc(NC(=O)COC(=O)c2ccccc2C(=O)c2ccc(Cl)c([N+](=O)[O-])c2)c1 | -99.2% (active)
CC1=C(C(=O)OCc2ccc(C)cc2)C(c2ccccc2Cl)CC(=O)N1 (centres undefined) | -36.9% (inactive)
CCOc1ccc(Nc2c(S(=O)(=O)c3ccccc3)cnc3ccccc23)cc1 | -70% (active)
COc1ccc(NC(=O)CCCc2nnc3n(CCC(C)C)c(=O)c4sccc4n23)c(OC)c1 | 12.6% (inactive)
N#CC1=C(SCc2ccc(C#N)cc2)N=C(N)C(c2nc(-c3ccccc3)cs2)C12CCCCC2 (centres undefined) | -98.4% (active)
O=C(COC(=O)CCc1nc2ccccc2c(=O)[nH]1)Nc1ccc(N2CCOCC2)cc1 | -20.5% (inactive)
COC(=O)/C(=C1\Oc2ccc(C(C)(C)C)cc2S1)C(F)(F)F | -66.8% (active)
CCOC(=O)C1CCC(CN(Cc2ccc(OC)cc2)S(=O)(=O)c2ccc(F)c(C(=O)Nc3cc(C)ccc3C)c2)CC1 (centres undefined) | -8.08% (inactive)
O=C1c2ccccc2C(=O)N1CCOc1ccc(F)cc1 | -3.7% (inactive)
CN(C)C(CNC(=O)c1cccc(S(=O)(=O)N2CCc3ccccc3C2)c1)c1ccccc1 (centres undefined) | 6.73% (inactive)
CC(=O)NC(c1cccs1)c1cc(Br)c2cccnc2c1O (centres undefined) | -100% (active)
COc1ccc(C(=O)N2CCCCC2C(=O)Nc2ccc(-n3nc(C)cc3C)cc2)o1 (centres undefined) | 7.64% (inactive)
COc1ccc(C(F)(F)F)cc1N/C=C\c1nnnn1-c1ccc(C)cc1 | 34.7% (inactive)
CC1CCCCN1CCCNC(=O)Cn1ncc2c([nH]c3ccccc32)c1=O (centres undefined) | 25.9% (inactive) and 24.1% (inactive)
COc1ccccc1C(=O)COC(=O)COc1ccc(C#N)cc1 | -31.6% (inactive)
C[C@H]1CN([C@@H](C)CO)C(=O)Cc2cc(NS(C)(=O)=O)ccc2O[C@@H]1CN(C)CC1CC1 | -70.1% (active)

Structure (SMILES) | activity change, negative = inhibition
N#Cc1ccc(C2=CC(=O)C[C@H](c3ccc(Cl)cc3)C2)cc1 | 10.5% (inactive)
Cc1cc(=O)n(C)c(=O)n1CCCNc1ccccc1 | -33.2% (inactive)
O=C(N/N=C/C=C/c1ccccc1)C1CC1(c1ccccc1)c1ccccc1 (centres undefined) | -22.7% (inactive)
CCc1nc2onc(C)c2c(=O)n1CC(=O)O | 9.29% (inactive)
CCN1CCN(c2cc3nc(C)n(Cc4ccccc4)c(=O)c3cc2NC(=O)c2ccccc2F)CC1 | -85.2% (active)
COC(=O)c1cnc(Nc2cc(C)ccc2OC)c2ccccc12 | -31.5% (inactive)
O=C(NCCN1CCN(C(=O)c2cccc([N+](=O)[O-])c2)CC1)C(=O)NCc1ccc(Cl)cc1 | 27.7% (inactive)
Cc1ccc2c(c1)N(S(=O)(=O)c1cc(-c3cc(C)no3)ccc1C)CCO2 | -81.3% (active)
CN(C(=O)CN1CCN(c2cc(-c3ccc(OCc4ccccc4)cc3)ncn2)CC1)c1ccccc1 | -71.2% (active)
COc1ccc(Cl)cc1NC(=O)CCS(=O)(=O)c1ccc(Br)cc1 | -65.8% (active)
Cc1cc(S(=O)(=O)NCC(C)C)ccc1OCC(=O)NC1CC1 | -9.36% (inactive)
Cc1ccccc1NC(=S)N(CCCN1CCOCC1)Cc1cccs1 | -30.9% (inactive)
CCC[C@H]1[C@@H](NS(=O)(=O)c2ccc(F)cc2)CC[C@@]23CCCN2C(=O)CCC[C@@H]13 | -4.65% (inactive)
CCN(CC)C(=O)c1ccc(NC(=O)c2cc(-n3cnnc3)ccc2Cl)cc1 | 34.8% (inactive)
C#CCCCc1nc2ccccc2c(=O)n1N | 56.9% (inactive)
CCN(C(=O)COC(=O)Cc1c(F)cccc1Cl)c1c(N)n(Cc2ccccc2)c(=O)[nH]c1=O | 2.58% (inactive)
CCOc1ccc(NC(=O)CN(Cc2ccccc2)S(=O)(=O)c2ccc(Cl)cc2)cc1 | 2.3% (inactive)
COc1ccc(S(=O)(=O)N[C@H]2CC[C@@]34CCCN3C(=O)CCC[C@H]4[C@H]2Cc2ccccc2)cc1 | -13.9% (inactive)
Cc1ccc(CS(=O)(=O)c2ncc(Cl)c(C(=O)Nc3nnc(C)s3)n2)cc1 | -111% (active)
COc1ccc(N2C(=O)C(CC(=O)Nc3ccccc3)N(Cc3ccc(OC)c(OC)c3)C2=O)cc1 (centres undefined) | 38.3% (inactive)
CCCN(c1ccc(C)cc1)c1nc(=O)c2cccnc2s1 | -20.6% (inactive)
Cc1ccc(-n2ncc3c(=O)n(Cc4cccc(C(F)(F)F)c4)cnc32)cc1C | 1.72% (inactive)
COc1cc2ccccc2cc1C(=O)Nc1cccc(-c2nc3ccccc3o2)c1 | -27.9% (inactive)

Structure (SMILES) | activity change, negative = inhibition
Cc1ccc(OCCSc2nc(C)c(Cc3ccccc3)c(=O)[nH]2)cc1 | -3.53% (inactive)
Cc1ccc2nc(COc3cccc(NC(=O)Nc4ccc(C)c(Cl)c4)c3)cc(=O)n2c1 | 26.6% (inactive)
COc1ccccc1C(=O)Nc1c(C(=O)Nc2ccc(C)cc2)oc2ccccc12 | 14.6% (inactive)
COc1ccc(Cn2c(=S)[nH]c3cc(C(=O)NCCCN4CCOCC4)ccc3c2=O)cc1 | -65.2% (active)
CCCCC(CC)CNC(=O)C1CCN(S(=O)(=O)c2cccc3nsnc23)CC1 (centres undefined) | -8.64% (inactive)
C=CCn1c(SCC(N)=O)nnc1-c1cc2c(s1)CCC(CC)C2 (centres undefined) | -11.3% (inactive)
Cc1ccc(-c2nnc(SCc3ccccc3C)o2)cc1 | 82.8% (inactive)
COc1ccc(-n2c(C)nc3c(cnn3-c3ccc(F)cc3)c2=O)cc1 | -33.7% (inactive)
CCC(=O)Nc1cccc(-c2nc3cc(C)ccc3o2)c1 | 103% (inactive)
CCc1nn(CCCC(=O)NCc2ccccc2OC)c(=O)c2cc3occc3n12 | 0.686% (inactive)
COc1cc(C2c3cc4c(cc3C(O)C3COC(=O)C23)OCO4)cc(OC)c1OC (centres undefined) | -89.9% (active)
CCN(c1ccc(Cl)cc1)S(=O)(=O)c1nnc(NC(=O)c2ccco2)s1 | 39.9% (inactive)
CCC1CN(S(=O)(=O)c2cc(-c3cc(C)no3)ccc2C)c2cc(C)ccc2O1 (centres undefined) | -36.6% (inactive)
COCCN(Cc1ccco1)C(=O)Cn1ncc2c([nH]c3ccccc32)c1=O | 1.17% (inactive)
CN1C(=O)c2ccccc2Sc2ccc(NC(=O)Cc3ccc(Cl)cc3)cc21 | -23.7% (inactive)
Cc1ccc(Cn2c(=O)n(CCCC(=O)NCc3ccccc3Cl)c(=O)c3ccccc32)cc1 | 20.2% (inactive)
CC1CCc2sc(C(=O)N/N=C/C3CCCCC3)cc2C1 (centres undefined) | 13.4% (inactive)
O=C(NC1CCCCCC1)C1CCN(C(=O)c2ccc(Cl)cc2)CC1 | -37.2% (inactive)
O=C(COC(=O)c1cc(S(=O)(=O)N2CCOCC2)ccc1F)NC1CC1 | -20.2% (inactive)
CCn1c(NC(=O)c2ccccc2)c(-c2cccs2)c(=O)c2ccccc21 | 25.8% (inactive)
